Among the data in PubChem BioAssay (NCI) are growth values, retold here.

The panel holds about 83,000 compounds, 20% with a hit somewhere; the sample as a whole holds those more often.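 Results are percent growth after 48 hours of single-concentration exposure. 100 means growth as in untreated cells, lower positive values show inhibition; negative values down to -100 show cell death.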 A number with no mark means an inactive call. Active and inactive are the calls of the source. Rule for the calls: active = growth percent below 10; inactive = the rest.

The test system of this experiment is MDA-MB-468 breast. Nature of the experiment: NCI-60 one-dose screen, 48 h (100 = growth as untreated, 0 = no growth, -100 = all killed). Particulars: 10 µM unless noted.
As for `Cn1c2ccccc2c2nnc(N/N=C/c3ccccn3)nc21`, the growth is -25.1% (active).

Consider `NNc1c2ccccc2nc2ccccc12`, for which the growth was 16.4%.

On to `O=C1OC(Cc2ccccc2)C1c1ccccc1` (stereo not drawn), for which the growth is 97.4%.

Regarding `COCCn1cc(-c2nc(-c3cc4cccnc4n3CCOC)cs2)c2cc(OC)ccc21`, the growth is -18.4% (active).

Consider `CC1(C)OCC(COC(c2ccccc2)(c2ccccc2)c2ccccc2)O1` (stereo not drawn), for which the growth is 109%.

With `COc1cc2ncnc(Nc3ccc(S(=O)(=O)Nc4cc(C)on4)cc3)c2cc1OCCCN1CCN(c2ccc(F)cc2)CC1`, the growth was 103%.

For the compound `O=C(/C(=C(\C(=O)c1ccccc1)c1ccccc1)c1ccccc1)c1ccccc1`, the growth is 47.9%.

As to `Nc1ccccc1-c1ccn[nH]1`, the growth was 101%.

Turning to `CSc1nc2ccccc2cc1/C=C1/C=C(c2ccccc2)NC1=O`, the growth is 61.6%.

With `COc1cc(-c2nc(SCC(=O)Nc3ccc(C(C)=O)cc3)[nH]c(=O)c2C#N)cc(OC)c1OC`, the growth is -12.8% (active).

Regarding `O=C(Nc1cccc(Cn2c(=O)[nH]c3ccc(Oc4ncccn4)cc3c2=O)c1)c1ccc(Cl)cc1`, the growth was 16.8%.

Take `CCN(CC)c1cc(/C=C/c2ccc(OC)c(OC)c2)nc2cc(F)c(F)cc12`: the growth was -32.6% (active).

As to `COc1c(Cl)cc(Cl)cc1Cl`, the growth is 110%.

As to `Nc1nc2c(ncn2C2OC3COP(=O)(O)OC4C(COP(=O)(O)OC2C3O)OC(n2cnc3c(N)ncnc32)C4O)c(=O)[nH]1` (stereo not drawn), the growth was 116%.

Consider `COc1ccc(N(c2nc(-c3ccc([N+](=O)[O-])cc3)cs2)C(C)C)cc1`, for which the growth is 20.4%.

For the compound `OCC12CCCC(CO)(COC1)C2O` (stereo not drawn), the growth was 109%.

As to `NN1CCOC(c2ccccc2)C1` (stereo not drawn), the growth is 113%.

For `O=C(/C=C/c1cccnc1)/C=C/c1cccnc1`, the growth was -64.1% (active).

`CCc1cnc2ccccc2c1/C=C/c1ccc(N(C)C)cc1`: the growth is 24.9%.

As for `Nc1ccc(S(=O)(=O)Nc2ccnn2-c2ccccc2)cc1`, the growth was 107%.

In the case of `COc1cc(/C=C/C(=O)c2cccnc2Nc2ccc(F)cc2)cc(OC)c1OC`, the growth is 16.3%.

`Cc1[nH]nc2c(=S)[nH]c(=O)[nH]c12`: the growth was 101%.

With `O=C(NCCNc1nccc(-c2c(-c3cccc(F)c3)nc3sccn23)n1)c1ccc(Cl)cc1`, the growth is 67.8%.

For `CCCCCCC12CCC(=O)N1CCc1cncn12` (stereo not drawn), the growth was 85%.

Regarding `S=C(Nc1ccc(Cl)cc1)Nc1ccc(Cl)cc1` (tested in a mixture with another compound), the growth is -16.6% (active).

On to `CC1(C)CC(=O)C2=C(C1)OC1=C(C(=O)CC(C)(C)C1)C2c1ccc(OCc2cn(-c3ccc(F)cc3F)nn2)cc1`, for which the growth is 103%.

As for `O=c1cc(-c2ccccc2)nc(SCc2nc3cc(Cl)c(Cl)cc3[nH]2)[nH]1`, the growth is 116%.

As for `CC12CCCCC1C(C(N)=O)C(=O)O2` (stereo not drawn), the growth is 122%.
